Screening results from PubChem BioAssay.
Gli-Sufu block: antagonists of Gli-Sufu signaling | Sufu-KO-LIGHT fibroblasts, Gli luciferase reporter luminescence | AID 588413 | hit rate 0.74% among 340,000 | inhibition, % at 5 µM;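 active = inhibition above about 55%, limit read from the data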
Jurkat NFkB inh: inhibitors of the PMA/ionomycin-induced NF-kB reporter in Jurkat cells | PMA/ionomycin-induced NF-kB luciferase reporter, luminescence | inhibition, % at 4 µM | hit rate 0.53% among 330,000; in the data active = inhibition above about 50%
aSyn UTR inh: 5' untranslated region of α-synuclein, MLPCN primary screen | alpha-synuclein 5'UTR reporter, inhibitor activity | inhibition, % (tested at 7.5 µM) | hit rate 0.82% among 300,000 | AID 1813; in the data active = inhibition above about 60%;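 note: H4 neuroglioblastoma cells stably carrying SNCA 5'UTR luciferase fusion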
KLF5 inhibitor: kruppel-like factor 5 inhibition; DLD-1 KLF5 promoter-luciferase reporter, luminescence; inhibition, % at 5 µM; hit rate 0.23% among 290,000; AID 1700;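 active = inhibition above a per-plate limit of that plate's mean compound inhibition plus 3 SD, cut at about 60% in these data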;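 note: higher means less KLF5 promoter-driven luciferase light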
697 NFkB inh: inhibitors of the PMA/ionomycin-induced NF-kB reporter in 697 B cells. 697 B-cell NF-kB luciferase reporter, 16 h. inhibition, % at 4 µM. hit rate 0.33% among 330,000. AID 435022; in the data active = inhibition above about 35%
Mdm2 MdmX PPI: human Mdm2/MdmX binding inhibition; AID 485346; inhibition, % at 8 µM; O15151+Q00987; hit rate 3% among 330,000; SaOS-2 split-luciferase Mdm2/MdmX complementation, luminescence;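 active = inhibition of at least 50% at 8 µM in the primary screen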
Target sequence (O15151 whole entry, looked up): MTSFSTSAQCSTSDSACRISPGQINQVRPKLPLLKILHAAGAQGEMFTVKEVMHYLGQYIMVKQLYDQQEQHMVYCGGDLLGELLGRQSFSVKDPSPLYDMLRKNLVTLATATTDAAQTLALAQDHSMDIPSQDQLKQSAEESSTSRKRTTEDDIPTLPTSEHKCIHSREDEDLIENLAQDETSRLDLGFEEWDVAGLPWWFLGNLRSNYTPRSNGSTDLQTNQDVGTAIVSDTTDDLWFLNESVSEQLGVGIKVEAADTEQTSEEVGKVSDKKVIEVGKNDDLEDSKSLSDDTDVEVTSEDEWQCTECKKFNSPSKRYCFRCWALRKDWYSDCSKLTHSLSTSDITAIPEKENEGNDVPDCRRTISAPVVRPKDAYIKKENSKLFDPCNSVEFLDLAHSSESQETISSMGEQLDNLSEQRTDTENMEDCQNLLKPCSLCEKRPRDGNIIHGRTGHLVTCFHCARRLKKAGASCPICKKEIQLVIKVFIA
Target sequence (Q00987 whole entry, looked up): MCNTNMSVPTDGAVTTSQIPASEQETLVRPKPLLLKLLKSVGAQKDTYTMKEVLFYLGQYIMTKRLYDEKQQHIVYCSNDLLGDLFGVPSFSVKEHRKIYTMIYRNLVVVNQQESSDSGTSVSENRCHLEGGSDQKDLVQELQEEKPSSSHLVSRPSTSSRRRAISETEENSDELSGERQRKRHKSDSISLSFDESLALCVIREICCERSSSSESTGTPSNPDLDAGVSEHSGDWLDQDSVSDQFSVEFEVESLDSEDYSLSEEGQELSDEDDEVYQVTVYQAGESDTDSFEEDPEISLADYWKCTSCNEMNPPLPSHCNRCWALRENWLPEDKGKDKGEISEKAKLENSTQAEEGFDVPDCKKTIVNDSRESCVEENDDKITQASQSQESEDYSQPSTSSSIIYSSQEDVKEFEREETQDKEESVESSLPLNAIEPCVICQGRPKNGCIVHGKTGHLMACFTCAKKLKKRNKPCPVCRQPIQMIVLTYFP
Mdm2 MdmX conf: human Mdm2/MdmX binding inhibition, confirmed. shares compounds with Mdm2 MdmX PPI. hit rate 55% among 10,000. luminescent assay. inhibition, % at 8 µM; in the data active = inhibition above about 40%
Full FLuc ctr: counter-screen for Mdm2/MdmX inhibitors: full-length luciferase; shares compounds with Mdm2 MdmX PPI; SaOS-2 full-length luciferase counterscreen, luminescence; inhibition, % at 8 µM; hit rate 77% among 6,200;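 active = mean inhibition at 8 µM reaching about 37%, which flags the compound as non-specific, limit read from the data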;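 note: p53-null SaOS-2 cells with luciferase driven by a doxycycline-inducible promoter; compound on cells about two nights before reading with doxycycline added after day one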
A number is an active result; i = inactive; nt = no result shown. The list is not random: actives were taken first. Their share in the collection is about 4.1%.

SMILES	Gli-Sufu block	Jurkat NFkB inh	aSyn UTR inh	KLF5 inhibitor	697 NFkB inh	Mdm2 MdmX PPI	Mdm2 MdmX conf	others
N#C/C(=C\C=C\c1ccccc1[N+](=O)[O-])C(=O)NC1CCCCC1	i	i	i	i	i	98.7	61.0	Full FLuc ctr=53.5
COc1ccc(OC)c(NC(=O)COC(=O)CSc2ccc(Cl)cc2)c1	i	i	i	i	i	i	nt
CCOC(=O)N1CCN(S(=O)(=O)c2ccc(C(=O)Nc3sc4c(c3C(N)=O)CCN(CC)C4)cc2)CC1	i	i	i	i	i	79	i
C#CCn1c(S(=O)(=O)Cc2ccccc2Cl)nc(-c2ccccc2)c1-c1ccccc1	i	i	i	i	i	73.3	47.0	Full FLuc ctr=84.4
N#Cc1c(N)nc2c(c1-c1ccc3c(c1)OCO3)CCc1ccccc1-2	i	i	i	i	i	65	i	Full FLuc ctr=92
NC(=O)C1CCN(C(=O)Cc2ccsc2)CC1	i	i	i	i	i	i	nt
Cc1ccc(NS(=O)(=O)c2csc(C(N)=O)c2)cc1C	i	i	i	i	i	i	nt
O=C(N/N=C/c1ccc(Cl)cc1)c1cc2c(s1)-c1ccccc1CC2	i	i	i	i	i	65	60	Full FLuc ctr=47
Cc1cc(C)cc(-n2ncc3c2CCCC3NC(=O)CN2CCCCC2=O)c1 (stereo not given)	i	i	i	i	i	i	nt
CC(=O)N/C(=C\c1ccccc1)C(=O)OCC(=O)NC1CCS(=O)(=O)C1 (stereo not given)	i	i	nt	nt	i	i	nt
COc1cccc(-c2nc(NCc3ccccc3)c3ccccc3n2)c1O	i	i	i	i	i	56	i
COc1ccc(-c2cc3c(=O)n(CC(=O)NCCCc4ccccc4)ncn3n2)cc1	i	i	i	i	i	i	nt
CCN1CCN(c2cc(C)c3cc(NC(=S)N4CCN(c5ccccc5)CC4)ccc3n2)CC1	i	i	i	i	i	100	44	Full FLuc ctr=52
OCCC1CN(Cc2cccc3c2OCO3)CCN1C1CCCC1 (stereo not given)	i	i	i	i	i	i	nt
CN(C)CCCNC(=O)CC1C[C@H](C(=O)N2CCOCC2)[C@@]2(CCC3CCCC3)c3[nH]c4ccccc4c3CCN2C1=O (stereo not given in full)	i	i	nt	nt	i	i	nt
CN(C)CCCN1c2ccccc2Sc2ccc3ccccc3c21	i	nt	nt	nt	nt	nt	nt
O=C(c1ccc(Cl)cc1)n1c(NCc2ccccc2)n[nH]c1=S	i	i	i	i	i	i	nt
CSc1ccc2c(c1)N(CCC1CCCCN1C)c1ccccc1S2 (stereo not given)	i	i	110	i	i	94	i
COc1ccc(/C=C2\SC(=S)N(CCC(=O)N3CCCCC3)C2=O)cc1	i	i	i	i	i	64	46	Full FLuc ctr=90
Cc1ccc(-c2nc(C(Cl)Cl)c3ccccc3n2)cc1	i	i	93	i	i	96	49	Full FLuc ctr=i
Cc1ncc(CO)c2c1Oc1nc(-c3ccccc3)nc(SCC(=O)Nc3cccc(O)c3)c1C2	i	i	i	i	i	51.4	i
C/C(=N\Nc1nc(-c2ccccn2)nc2ccccc12)c1ccc(F)cc1	i	i	75.3	i	i	74.7	i	Full FLuc ctr=i
CCOC(=O)c1c(NC(=O)c2ccccc2)sc2c1CCc1ccccc1-2	i	i	i	i	i	i	nt
COc1ccc(-c2oc(NC(=O)CSc3ncn[nH]3)c(C#N)c2-c2ccc(OC)cc2)cc1	i	i	i	i	i	i	nt
CN(C)CC/C=C1\c2ccccc2Sc2ccc(Cl)cc21	i	i	i	i	i	i	nt
SMILES	Gli-Sufu block	Jurkat NFkB inh	aSyn UTR inh	KLF5 inhibitor	697 NFkB inh	Mdm2 MdmX PPI	Mdm2 MdmX conf	others
Cc1ccc(NC(=O)c2ccccc2)cc1	i	i	i	i	i	i	nt
CC(C)(C)S(=O)(=O)c1nc2ccccc2s1	i	i	i	i	i	i	nt
COc1ccc2cc3c(N)nn(C(=O)c4ccccc4Cl)c3nc2c1	i	i	65	i	i	93	93	Full FLuc ctr=51
O=C(Nc1cccc(Cl)c1)Nc1cc(S(=O)(=O)N2CCCCC2)ccc1Cl	i	i	i	i	i	89	91	Full FLuc ctr=51
Cn1c(=O)c2c(nc(NCc3ccc4c(c3)OCO4)n2Cc2ccccc2F)n(C)c1=O	i	i	i	i	i	i	nt
CN(C1CCCCC1)S(=O)(=O)c1ccc(S(=O)(=O)N(CC(=O)Nc2ccccc2)C2CC2)cc1	i	i	i	i	i	i	nt
CC(=O)c1cccc(NC(=O)CSc2nc3ccccc3c(=O)n2CCCN2CCOCC2)c1	i	i	nt	nt	i	i	nt
N#C/C(C(=O)NCc1ccccc1)=C1/N=C(NC(=O)c2ccco2)c2ccccc21	i	i	i	i	i	65	i
CCN1C(=O)[C@H]2[C@@H](c3ccc(-c4ccc(Cl)c(Cl)c4)c(OC)c3)N[C@@](C)(C(=O)OC)[C@H]2C1=O	i	i	i	nt	i	57	45	Full FLuc ctr=71
CCOC(=O)/C(=N\Nc1ccccc1)P(=O)(c1ccccc1)c1ccccc1	i	i	i	i	i	i	nt
Cc1nc(NC(=O)CSc2nc3cccnc3n2C2CCCCC2)sc1C	i	i	i	i	i	56.9	i	Full FLuc ctr=96.3
Cc1nn(C)cc1S(=O)(=O)Nc1ccc(F)c(F)c1	i	i	i	i	i	i	nt
C=CCOc1ccc(C2/C(=C(\O)c3ccc4c(c3)OCCO4)C(=O)C(=O)N2CCCN2CCOCC2)cc1 (stereo not given)	i	i	i	i	i	i	nt
CCOc1ccccc1CN1CCC(CO)(CCOc2ccccc2)CC1	i	i	i	i	i	i	nt
COc1ccc(-c2cc3c(=O)n(CC(=O)NCc4ccccc4F)ncn3n2)cc1	i	i	i	i	i	69.7	i
O=C(NCC1CCCO1)c1cc(NS(=O)(=O)c2cccs2)cc(NS(=O)(=O)c2cccs2)c1 (stereo not given)	i	i	i	i	i	i	nt
CCN(/C=N/c1sc2c(c1C#N)CCCCC2)CC	i	i	i	i	i	i	nt
COc1ccc(CNC(=O)C[C@H]2C[C@H](C(=O)N3CCCCC3)[C@@]3(C)c4[nH]c5cc(CCC(=O)N(C)C)ccc5c4CCN3C2=O)cc1OC	i	nt	nt	nt	i	i	nt
COc1ccc(S(=O)(=O)N2CCC(C(=O)NCCCc3ccccc3)CC2)cc1	i	i	i	i	i	i	nt
COc1ccc([N+](=O)[O-])cc1N(CC(=O)N1CCN(Cc2ccccc2)CC1)S(C)(=O)=O	i	i	i	i	i	i	nt
